From the supplement of paper PMC6555819

How the values were obtained:
Experiment in all cases: PBM binding z-score (relative to random genomic background probes); higher = stronger binding; sequences stand for … in GC…GCGATTGACAGCGTAGAATGAAGG
[1] = test system: RARb homodimer (NR concentration 270 nM)
Summary of the method: (§1)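 Ligand-free nuclear receptor dimers were applied to custom Agilent 4×180K protein-binding microarrays whose double-stranded probes carried direct-repeat seeds, single-nucleotide variants, half-site ablations and random human genomic background sequences in 34-nt variable regions. Incubation lasted 1 h. Binding z-scores were computed against the random background probes from regression-normalized fluorescence.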

[2] = test system: RARg:RXRa (NR concentration 270 nM, RXRa partner concentration 90 nM)
Summary of the method: as §1

[3] = test system: RARg homodimer (NR concentration 270 nM)
Summary of the method: as §1

[4] = test system: RXRa DBDmut IVT, anti-RXR (DBD mutation: RXRa K156A/R161A, NR concentration 90 nM)
Summary of the method: as §1

[5] = test system: RXRa homodimer (NR concentration 180 nM)
Summary of the method: as §1

[6] = test system: THRa:RXRa (NR concentration 90 nM, RXRa partner concentration 90 nM)
Summary of the method: as §1

[7] = test system: THRa homodimer (NR concentration 90 nM)
Summary of the method: as §1

[8] = test system: VDR homodimer (NR concentration 270 nM)
Summary of the method: as §1

Sequence | PBM binding z-score [1] | PBM binding z-score [2] | PBM binding z-score [3] | PBM binding z-score [4] | PBM binding z-score [5] | PBM binding z-score [6] | PBM binding z-score [7] | PBM binding z-score [8]
ATATGTAGGTTAGCTGTGGTCATTCAGACTAGGC | 1.13 | 0.752 | 0.985 | 0.139 | 0.643 | 3.29 | -0.0944 | 0.494
CGAACAAGGTCAGAACAGGACAGTGAAGGATGAT | 3.28 | 4.38 | 4.86 | 2.29 | 3.5 | 4.28 | 1.11 | 1.14
CCTAGCAGGCTAGGGTCACTCAAGCATTTCGCTT | 2.67 | 3.35 | 2.35 | 0.61 | 3.65 | 3.64 | 1.81 | 1.07
TCTTGTAGATCAATAGAGGTTAAAAAAGTGCGCT | 1.19 | 0.821 | 0.586 | 0.81 | 1.39 | 2.21 | -0.13 | 0.48
GCGACTGGCGCAAAGCAGGTTACCATAAGGTTGG | -0.0806 | -0.27 | -0.774 | -0.791 | -0.0574 | 0.636 | -0.543 | -0.861
CCTACTGGGCCAAAGGTCATTGTTTCCAATGCTC | 4.48 | 5.41 | 3.97 | 1.26 | 5.82 | 3.29 | 0.832 | 2.26
ACTAGCAGGCCAAGATTGGGTCACTCAAACAAAG | 1.97 | 1.63 | 1.37 | -0.534 | 0.621 | 1.84 | 0.533 | 0.0162
TCTAGCAGGCCAGAGGGTCCCTCAAGAGGTACGG | -0.677 | -0.337 | -0.396 | -0.214 | -0.191 | -0.666 | -1.29 | -0.908
TCTTGTAGATCAACAGGAAGTTAAGAAAGATCGA | -0.828 | -0.328 | -0.339 | 0.508 | -0.0187 | -0.307 | -1.05 | -0.551
AGAATGAGGTTATTAAAATCAGGGAATTGCGGTC | 0.836 | 0.827 | 0.788 | 1.46 | 1.43 | 1.89 | 0.676 | 0.874
CGTCCATGGTCAATGCTAGGTCAGTGAAAGCATT | 2.59 | 2.58 | 1.9 | 0.0994 | 0.519 | 1.9 | 0.665 | -0.0955
ACTTACGGGTCAACGAGCTTATAGCACGCGTATA | 2.92 | 5.34 | 5.01 | 1.56 | 6.14 | 2.46 | 0.0469 | 0.846
CCTTACGGGTCACGAGGTTATAGTACGACGAGCG | 3.95 | 6.29 | 6 | 1.55 | 7.51 | 3.87 | 1.19 | 2.14
CAAACTAGGTCCCGAAAGGTCAAAGTCGAATGAC | 4.87 | 5.77 | 5.09 | 1.4 | 6.66 | 4.1 | 1.43 | 2.66
CAAACTAGGTCACAGAGGTCAATGTCCGTGCGTA | 5.68 | 6.89 | 7.2 | 3.06 | 6.85 | 4.66 | 2.96 | 6.33
TCGAGTAGGTTACCAATGGGGCATTCTGCTTTCT | 0.45 | 0.898 | 0.393 | 0.539 | 0.447 | -0.229 | -0.884 | -0.862
ATACCAAGGTGATCGTGAGGTCGTTAATACTAAC | 1.68 | 1.93 | 0.856 | 0.881 | 1.32 | 3.3 | 2.44 | 3.04
ACTAGTTGGTCAGCTGAGCTCACACACAATTCGG | 0.0845 | -0.0715 | 0.577 | 0.194 | -0.234 | 0.0887 | -0.346 | -0.289
ACAGACAGGTGATGAAGGTAGCTCAGGCTATCAT | -0.243 | -0.0777 | 0.295 | -0.263 | 0.147 | 0.294 | -0.392 | -0.696
CCTAATGGGCCAAAAAGGTCATTGATGCCGATAA | 4.33 | 4.34 | 4.05 | 1.29 | 4.45 | 3.03 | 0.29 | 2.59
ACGATTAGTTGACTTAGGGCAACCGATACGACGC | 0.941 | 0.65 | 0.654 | 0.0967 | 0.512 | 1.43 | 0.264 | -0.201
ATATGTAGGTTAAGGGTCATTCAAGTTGGTTCGC | 4.23 | 4.98 | 4.09 | 1.9 | 6.39 | 4.2 | 1.78 | 3.88
ACAGACAGGTGAATGAAGGTAACTCAGCTGGACG | 0.0507 | 0.439 | 0.784 | -0.296 | 0.534 | 2.08 | -0.448 | -0.781
ATATGGAGGTTATCGGGTCATTCAGTTTGCGCAT | 3.56 | 4.27 | 3.28 | 2.19 | 4.9 | 3.71 | 3 | 4.69
GATACAGGATCAGCTAGAGGCCAGAGTATGGAAA | -0.0727 | 1.16 | 0.363 | -0.823 | 0.154 | -0.0869 | -1 | -0.773
CTCGAAAGGTCGTGCTCAGTTGAGTATACCAAAC | 2.57 | 4.35 | 3.63 | 1.71 | 4.77 | 2.66 | 0.251 | 0.971
GCAGACAGGTGAAACGCAGGTAACACAGGGTGGC | 0.0703 | 1.1 | 0.467 | -0.772 | 0.886 | 1.26 | -0.435 | -0.401
CCAACTAGGTCAAAGGTCAAAGTCGAGCCAACCA | 5.33 | 9.03 | 7.43 | 3.14 | 10.2 | 4.82 | 1.79 | 3.47
CTAACTAGGTCAAGGACAGTGAATCTCCGCACGC | 3.16 | 3.64 | 4.21 | 1.34 | 2.64 | 3.08 | 2.01 | 0.398
